Source: PubChem (several laboratories)
Neddylation inh: inhibitors of cullin neddylation, primary screen, biochemical, TR-FRET, uHTS, NAE and Ubc12 | calls only at 25 µM | NEDD8-conjugating enzyme Ubc12 (Homo sapiens) + NEDD8-activating enzyme E1 regulatory … | 360,000 tested, 0.58% active | AID 651699, 2012; in the data active = inhibition above about 36%
MBD2 inh: inhibitors of MBD2 binding to methylated DNA, primary screen, biochemical, TR-FRET, DNA-binding domain, human. MBD2 binding to methylated oligonucleotide. Methyl-CpG-binding domain protein 2 (Homo sapiens), Q9UBB5. 370,000 tested, 0.31% active. inhibition, % at 4.4 µM; in the data active = inhibition above about 13%
Rin1-Abl PPI inh: inhibitors of Rin1-Abl protein binding, primary screen, biochemical, TR-FRET; Tyrosine-protein kinase ABL1 (Homo sapiens) + Ras and Rab interactor 1 (Homo sapiens), …; inhibition, % at 7.35 µM; 360,000 tested, 0.4% active; in the data active = inhibition above about 5%, passing the limit was not always enough
KLK7 zymogen act: proKLK7 zymogen activators, primary screen, biochemical, fluorescence intensity. Kallikrein-7 (Homo sapiens), P49862. purified proKLK7, EDANS-DABCYL substrate fluorescence; 100% is mature enzyme control, 0% vehicle. activation, % at 7 µM. 370,000 tested, 0.9% active. AID 652039, 2013;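 active = activation above the mean of all tested compounds plus 3 SD, computed per campaign excluding outliers beyond control limits, cut at about 13% in these data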
UHRF1 MBD2 ctr: UHRF1 methylated DNA binding inhibitors, primary screen, counter-screen for MBD2 inhibitor project, biochemical, TR-FRET, human UHRF1, single concentration. E3 ubiquitin-protein ligase UHRF1 (Homo sapiens), Q96T88. UHRF1 binding to methylated oligo. inhibition, % at 4.4 µM. 370,000 tested, 0.75% active. AID 687016, 2013; in the data active = inhibition above about 21%;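 also: UHRF1 SRA domain binding a hemimethylated CpG hairpin DNA probe; 0% = median of test compound wells and 100% = reference inhibitor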
LEDGF integ inh: blockers of LEDGF/p75-dependent integrase strand transfer – biochemical, TR-FRET, high throughput, primary screen; HIV-1 integrase (with human LEDGF/p75); TR-FRET IN-LEDGF/p75 DNA integration, Eu/Cy5; inhibition, % at 3.7 µM; 370,000 tested, 0.64% active; AID 743269, 2014;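 active = inhibition above the screen-wide mean plus 3 SD, cut at about 13% in these data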;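 also: signal is the Cy5 over europium emission ratio at 671 and 618 nm; 0% = plate median of compound wells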
KLK7 act conf: proKLK7 zymogen activators, confirmation, biochemical, fluorescence intensity, triplicate; shares compounds with KLK7 zymogen act; purified proKLK7, EDANS-DABCYL substrate fluorescence; scaled: vehicle 0, mature enzyme 100; activation, % at 7 µM; 3,200 tested, 68% active; AID 686949, 2013;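 active = activation, as change over the incubation, above the mean of all tested compounds plus 3 SD, cut at about 13% in these data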
EDANS interfere: EDANS-DABCYL substrate optical interference, artefact control for kallikrein-7 zymogen activator project, biochemical, fluorescence intensity, high throughput; shares compounds with KLK7 zymogen act; no enzyme, 4 h; solvent 0%, active enzyme control 100%; activation, % at 7 µM; 3,200 tested, 80% active;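 active = activation above the all-compound mean plus 3 SD, ignoring values outside control-based bounds, cut at about 4.8% in these data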;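 also: value is the 4 h activation minus the activation read at time zero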
K7 EDANS ctr: EDANS fluorescence interference in dose response, no enzyme. shares compounds with KLK7 zymogen act. EDANS-DABCYL peptide fluorescence interference. EC50, µM. 250 tested, 20% active. AID 720493;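 active = compounds that raise the fluorescence signal in this interference counterscreen, with EC50 at or below 10 µM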;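 also: intact quenched peptide substrate alone read at 355 nm excitation and 520 nm emission; signal is fluorescence gain from T0 to T4 after four hours at room temperature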
The depositor's hits bear a star. This is a sample that favours compounds with a hit; in the whole collection about 3.1% have one here.

COc1ccccc1N1CCN(C(=O)CNC(=O)Cn2cnc3sc(C)c(C)c3c2=O)CC1 was read as Neddylation inh inactive, MBD2 inh 1, Rin1-Abl PPI inh 6, KLK7 zymogen act 0, UHRF1 MBD2 ctr 5 and LEDGF integ inh 1.
Screening CC(=O)Nc1cccc(-c2cccc3nccn23)c1 returned MBD2 inh 0, Rin1-Abl PPI inh -4, KLK7 zymogen act 18*, UHRF1 MBD2 ctr -4, LEDGF integ inh -1, KLK7 act conf 24* and EDANS interfere 27*.
Screening Cc1ccc(-c2[nH]c(-c3ccc(C(=O)O)cc3)nc2-c2ccccc2)cc1 returned MBD2 inh -1, Rin1-Abl PPI inh 2, KLK7 zymogen act 33*, UHRF1 MBD2 ctr 1, LEDGF integ inh 1, KLK7 act conf 67* and EDANS interfere 69*.
c1ccc2c(c1)CCN(C1=Nc3cccc4cccc1c34)C2 was read as Neddylation inh inactive, MBD2 inh -4, Rin1-Abl PPI inh -3, KLK7 zymogen act 14*, UHRF1 MBD2 ctr -10, LEDGF integ inh 5, KLK7 act conf 7 and EDANS interfere 8.2*.
Screening CCn1nc(NC(=O)C(C)C)c2cc3cccc(C)c3nc21 returned MBD2 inh 0, Rin1-Abl PPI inh -4, KLK7 zymogen act 62*, UHRF1 MBD2 ctr 8, LEDGF integ inh -2, KLK7 act conf -8 and EDANS interfere -6.
CC(C)=CCn1c2ccc(NC(=O)NCc3ccc(F)cc3)cc2c(=O)n1C was read as MBD2 inh -2, Rin1-Abl PPI inh 3, KLK7 zymogen act 18*, UHRF1 MBD2 ctr 1, LEDGF integ inh -3, KLK7 act conf 3 and EDANS interfere -1.
`COC(=O)C1(NC(=O)NC2CCCCC2)CCCCC1` gave Neddylation inh inactive, MBD2 inh 2, Rin1-Abl PPI inh 3, KLK7 zymogen act 0, UHRF1 MBD2 ctr 2 and LEDGF integ inh -2.
`CCCCN(CC)CCCNC(=O)c1cn(C)c2ccc(S(=O)(=O)N(C)C3CCCCC3)cc2c1=O` gave Neddylation inh inactive, MBD2 inh -5, Rin1-Abl PPI inh 3, KLK7 zymogen act 1, UHRF1 MBD2 ctr -1 and LEDGF integ inh 5.
CC(C)(C)NC(=O)C(c1ccccc1)n1c(-c2ccc(-c3ccccc3)cc2)nc2ccccc21 (configuration not stated) was read as Neddylation inh inactive, MBD2 inh 2, KLK7 zymogen act 0, UHRF1 MBD2 ctr -1 and LEDGF integ inh -12.
c1ccc(CN2CCN(Cc3c[nH]c4ccccc34)CC2)cc1 was read as Neddylation inh inactive, MBD2 inh 2, Rin1-Abl PPI inh 0, KLK7 zymogen act 1, UHRF1 MBD2 ctr 0 and LEDGF integ inh 3.
Screening CCOC(=O)Cn1c(C(F)(F)F)nc2nc(Cl)c(Cl)nc21 returned Neddylation inh inactive, MBD2 inh 5, Rin1-Abl PPI inh 4, KLK7 zymogen act 34*, UHRF1 MBD2 ctr 5, LEDGF integ inh 0, KLK7 act conf 8 and EDANS interfere 7.1*.
O=C(NC1CC1)c1cccc(-c2cncc3nccn23)c1 was read as MBD2 inh 1, Rin1-Abl PPI inh -2, KLK7 zymogen act 16*, UHRF1 MBD2 ctr -3, LEDGF integ inh 0, KLK7 act conf 7 and EDANS interfere 11*.
